From PubChem BioAssay AID1053124 (Broad Institute, 2014)
Results with a measured potency or affinity are listed apart. Activity calls are given as the source filed them.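 Rule for the calls: active = cell killing whose fitted half-effect concentration is at most twice the top valid dose tested; inconclusive = flat curve with 30 to 70% killing, or a poor fit; inactive = effect in the rising direction, plus the rest.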

Test: A549 cell cytotoxicity, dose response, cytotoxicity control, ATP luminescence, cherry-pick, set 2 (AID 1053124)
Details: A549 viability, ATP luminescence (CellTiter-Glo), 72 h; series mostly up to 26 µM

Row | SMILES | outcome
1 | CN1CCc2c(sc(NC(=O)C3CCCCC3)c2C(N)=O)C1 | inactive
2 | Cc1ccc(-n2c(C)cc(/C=N/NC(=O)Cn3c4ccccc4c(=O)c4ccccc43)c2C)cc1 | inactive
3 | COc1ccc(Br)c(Cn2c(C)c(C(=O)NCc3ccc4c(c3)OCCO4)sc2=O)c1 | inactive
4 | N#Cc1ccc(OCC(=O)OCC(=O)N2CCc3ccccc32)cc1 | inactive
5 | CCN(CC)c1ccc2cc(C#N)c(=O)oc2c1 | inactive
6 | Nc1cccc2c1C(=O)N(c1ccccc1)C2=O | inactive
7 | Cc1ccc2c(c1)-c1c(cnn1CC(=O)Nc1ccccc1N1CCN(C)CC1)CO2 | inactive
8 | NC(=O)c1c(NC(=O)Cc2ccccc2)sc2c1CCN(Cc1ccccc1)C2 | inactive
9 | CCOC(=O)c1cc2c(=O)n3ccccc3nc2n(C(C)C)c1=NC(=O)c1ccco1 | inactive
10 | CCc1nc2ccc(C(=O)NCCc3c[nH]c4ccccc34)cn2c1N(C=O)CCC(C)C | inactive
11 | O=c1c2ccccc2n(CC(O)CN2CCCCC2)c2ccccc12 (stereo not given) | inactive
12 | O=C(O)c1cccc(NC(=O)c2cn(-c3ccccc3)nc2-c2cccc(Br)c2)c1 | inactive
13 | Cc1ccc(O)c(NC(=S)NC(=O)COc2ccc(Br)cc2)c1 | inactive
14 | CC(C)(C)[C@H]1CCC(=O)N([C@H](CSc2ccccc2)Cc2ccccc2)CC1 | inactive
15 | O=C(CCCN1C(=O)CSc2ncccc21)N1CCN(Cc2ccccc2)CC1 | inactive
16 | Cc1cc(-n2c(=O)c(C#N)cc3c(=O)n4cccc(C)c4nc32)no1 | inactive
17 | Cc1ccc2[nH]c3ccccc3c(=O)c2c1 | inactive
18 | CCn1c(=N)c(S(=O)(=O)c2ccccc2)cc2c(=O)n3ccccc3nc21 | inactive
19 | CCCOc1c(Br)cc(C2C3=C(CCCC3=O)N(C)C3=C2C(=O)CCC3)cc1OC | inactive
20 | Cc1cc(C)nc(SCC(=O)Nc2ccc(S(=O)(=O)Nc3onc(C)c3C)cc2)n1 | inactive

Row | SMILES | outcome
21 | COc1cc(C(c2c(C(=O)O)[nH]c3ccccc23)c2c(C(=O)O)[nH]c3ccccc23)ccc1OCc1ccccc1 | inactive
22 | CCN(CC)Cc1c(O)c(Cl)cc2c(C)cc(=O)oc12 | inactive
23 | Clc1ccccc1C1=CC(c2ccco2)n2ncnc2N1 (stereo not given) | inactive
24 | CC(C)CCN1C(=O)c2cccc3c(N)ccc(c23)C1=O | inactive
25 | CCN(CC)CCNC(=O)c1sc2nc(-c3ccccc3)cn2c1C | inactive
26 | COc1ccc(S(=O)(=O)N2CCCC2CNC(=O)C(=O)NC2CCCC2)cc1 (stereo not given) | inactive
27 | Cc1cccn2c(=O)c3cc(C(N)=S)c(=N)n(CCCN4CCOCC4)c3nc12 | inactive
28 | COc1ccc(CCNC(=O)c2cc(S(=O)(=O)N3CCCCC3)c[nH]2)cc1OC | inactive
29 | CCOc1ccc2nc(NCCCNS(=O)(=O)c3ccc(C)cc3)c(C#N)cc2c1 | inactive
30 | CCOC(=O)C1CCCN(CCCc2ccccc2)C1 (stereo not given) | inactive
31 | COc1cc(/C=C(\C#N)C(=O)NC(C)C)cc(Cl)c1O | inactive
32 | C/C(=N\NC(=O)CC#N)c1cc2ccc(O)cc2oc1=O | inactive
33 | COCCCOc1cc(NCc2ccccc2)c2ncn(C(C)C)c2c1 | inactive
34 | O=c1[nH]c(Nc2ccccc2Cl)cc2ccccc12 | inactive
35 | COC(=O)C1=CN(CC2CCCO2)C=C(C(=O)OC)C1c1cccc(O)c1 (stereo not given) | inactive
36 | COc1ccc(C(=O)c2sc3nc(-c4ccc(OC)cc4)ccc3c2N)cc1 | inactive
37 | COc1ccc(C2CC(c3cccs3)=NN2c2nc(C)c(C(C)=O)s2)cc1OC (stereo not given) | inactive
38 | CC(C)N1CCc2c(sc(NC(=O)Cc3ccccc3)c2C#N)C1 | inactive
39 | O=C(Cn1ccc([N+](=O)[O-])n1)N1CCCCCC1 | inactive
40 | Cn1cnc(S(=O)(=O)Nc2ccc(OC(F)(F)F)cc2)c1 | inactive
